The results in this text go back to PubChem BioAssay AID1851 (National Center for Advancing Translational Sciences (NCATS), 2009).

Where “and” joins values, the source holds several entries; their conditions need not be identical. Equal values may be shown once. In all, about 16,000 compounds went through this assay and about 4,000 (25%) were called active. Another 26% or so got no clear call; they are omitted. A selection follows. Values without a mark were called inactive. Calls follow the shape of the dose curve; as a rule, active = well fitted curve in the direction sought with a large enough effect; inconclusive = small, poorly fitted or top-dose-only effect, or effect the other way; inactive = no such curve, though single readings can be large or run the other way.
% is scaled to controls: 0 for no effect and ±100 for the full control effect.

The target in the assay is Cytochrome P450 2C9 (Homo sapiens) (UniProt P11712). Description: Cytochrome panel assay with activity outcomes. The conditions noted are these: recombinant CYP, pro-luciferin dealkylation, luminescence, p450-cyp2c9; series mostly up to 57.1 µM; activity, negative = inhibition: at the top concentration.
Sequence of Cytochrome P450 2C9 (Homo sapiens) (P11712 whole entry, looked up): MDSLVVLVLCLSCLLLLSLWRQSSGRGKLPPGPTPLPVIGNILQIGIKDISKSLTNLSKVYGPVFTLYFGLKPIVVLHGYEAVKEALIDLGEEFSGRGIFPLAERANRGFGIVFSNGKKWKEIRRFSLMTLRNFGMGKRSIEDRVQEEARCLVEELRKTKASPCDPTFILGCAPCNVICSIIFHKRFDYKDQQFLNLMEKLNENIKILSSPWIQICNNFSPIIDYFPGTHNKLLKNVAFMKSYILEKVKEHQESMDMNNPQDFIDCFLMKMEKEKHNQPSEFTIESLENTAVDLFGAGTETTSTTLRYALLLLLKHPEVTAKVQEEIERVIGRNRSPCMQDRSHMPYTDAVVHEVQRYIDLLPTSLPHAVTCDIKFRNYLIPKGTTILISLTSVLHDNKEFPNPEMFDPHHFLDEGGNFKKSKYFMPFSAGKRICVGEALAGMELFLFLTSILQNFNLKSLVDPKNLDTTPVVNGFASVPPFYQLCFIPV
For `CCN1CCCCC(=N/O)/C(=N/O)CCCC1`, the activity, negative = inhibition was -7.4% [at 11.4 µM].

Regarding `Cc1cnc(CNc2cc(-c3cccc(C#N)c3)ncn2)cn1`, the activity, negative = inhibition is 19.4% [at 2.29 µM].

With `Cc1ccc(S(=O)(=O)N[C@H]2COC(=O)C/C=C\[C@@H](C)[C@H](NS(=O)(=O)c3ccc(C)cc3)COC(=O)C/C=C\[C@H]2C)cc1`, the activity, negative = inhibition is 0.307% [at 11.4 µM].

On to `COC(=O)c1ccc(Oc2nc(N(C)C)nc(N3CCOCC3)n2)cc1`, for which the “activity, negative = inhibition” value was -44.5%.

Regarding `C[N+](C)(C)CC[N+]1(C)Cc2c(Cl)c(Cl)c(Cl)c(Cl)c2C1`, the “activity, negative = inhibition” value was -8.79%.

For `C=CCN=C1CC(C)(C)CC(=O)/C1=C(/O)CCC(=O)OC`, the “activity, negative = inhibition” value was -6.6%.

For `COc1cccc(Cn2c(=O)c(-c3cccs3)nc3cnc(N(C)C)nc32)c1`, the “activity, negative = inhibition” value was -19.1%.

For `CCC(C(=O)NC(C)(C)C)N(C(=O)Cn1nnc(-c2cccs2)n1)c1cnc2ccccc2c1` (centres undefined), the AC50 was 2.82 µM (active).

For the compound `O=C(NCCCN1CCN(Cc2ccccc2)CC1)C1CCN(S(=O)(=O)N2CCCC2)CC1`, the “activity, negative = inhibition” value is -14.5%.

Turning to `COc1ccc2cc(C#N)c(SCC(=O)NNC(=O)Cc3ccccc3)nc2c1`, the “activity, negative = inhibition” value was -16.9%.

Consider `COc1ccc(CNC(=O)/C=C/c2ccc(OCCCF)cc2)cc1`, for which the “activity, negative = inhibition” value is -25.4%.

For the compound `Nc1nc2c(nc(Br)n2[C@@H]2O[C@H]3COP(=O)(O)O[C@H]3[C@@H]2O)c(=O)[nH]1`, the “activity, negative = inhibition” value is -3.31%.

For `CC(=O)NCCNc1cc(-c2ccccc2C)ncn1`, the activity, negative = inhibition is 5.2% [at 2.29 µM].

Take `c1ccc(-n2ncc3c2ncn2cnnc32)cc1`: the “activity, negative = inhibition” value is -3.21%.

Turning to `O=c1c(-c2ccc(F)cc2)nc2cnc(N3CCOCC3)nc2n1Cc1cccs1`, the “activity, negative = inhibition” value is -0.555%.

Regarding `CCCCC(=O)NC(Nc1cc(C)ccn1)(C(=O)OCC)C(F)(F)F` (centres undefined), the AC50 is 22.4 µM (active).

On to `O=C(O)/C(=C/c1c(C(=O)O)[nH]c2cc(Cl)cc(Cl)c12)c1ccccc1`, for which the “activity, negative = inhibition” value is -24.4%.

Regarding `O=C(N/N=C/c1ccc(F)cc1)c1ccc(Br)cc1`, the “activity, negative = inhibition” value was -7.63%.

On to `O=[N+]([O-])c1ccc2c(N=Nc3ccc4ccccc4c3O)c(O)cc(S(=O)(=O)O)c2c1`, for which the AC50 is 3.16 µM (active).

Take `O=C(O)[C@H]1C[C@@H](CP(=O)(O)O)CCN1`: the “activity, negative = inhibition” value was -28.6%.

Regarding `COc1ccc(O[C@H]2C=C[C@@H](c3ccccc3)O[C@H]2COC(=O)CC/C(C)=N/OCC[C@@H]2C=C[C@H](OC(C)=O)[C@H](COC(C)=O)O2)cc1`, the AC50 was 3.98 µM (active).

In the case of `CCOC(=O)COc1c(OC)cc(Cl)cc1C1Nc2ccccc2C(=O)N1c1ccc(F)cc1` (centres undefined), the AC50 was 0.282 µM (active).

For `C=CCc1cc(C=O)cc(OC)c1OCc1ccc(Cl)cc1`, the AC50 was 8.91 µM (active).

On to `O=C(O)[C@H]1[C@H](C(=O)O)[C@H](C(=O)O)C[C@@H]1C(=O)O`, for which the activity, negative = inhibition is 7.74% [at 11.4 µM].

As for `CN(CCO)c1cc(Sc2nc3ccccc3s2)c2nonc2c1[N+](=O)[O-]`, the AC50 is 3.55 µM (active).

Take `CC(C)CC(C(=O)OCC(=O)Nc1ncc(Cl)cc1Cl)N1C(=O)c2ccccc2C1=O` (centres undefined): the AC50 was 7.08 µM (active).

On to `CCOC(=O)C[C@@H](C(=O)OCC)[C@@H]1CCCCC1=O`, for which the activity, negative = inhibition was 19.8% [at 11.4 µM].

For the compound `C(=N\n1cnnc1)/c1cccn1-c1ccccc1`, the AC50 was 5.01 µM (active).

As for `Cc1cccc(CNc2ncnc3ccc(-c4ccc5c(c4)OCO5)cc23)c1`, the AC50 is 0.316 µM (active).

For `C/C(=N/NS(=O)(=O)c1ccc(C)cc1)c1cccc(NC(=O)c2cccc(Cl)c2)c1`, the AC50 was 3.98 µM (active).

As for `N#Cc1cccc(-c2cncnc2NCc2ccccc2)c1`, the “activity, negative = inhibition” value is -4.42% [at 2.29 µM].

As for `CCCN1C(=O)C(NC(C)=O)c2cc(OC)ccc21` (centres undefined), the AC50 entry was “inactive”.

As for `C/C(=N/NC(=O)c1ccc(C)s1)c1cccc(NC(=O)COc2ccc(Cl)cc2C)c1`, the AC50 was 1.26 µM (active).

With `O=C(O)c1nc(-c2ccccc2)[nH]c1C(=O)O`, the activity, negative = inhibition was -21.7% [at 11.4 µM].

Regarding `Cc1ccc(C)c(-c2cc(C(=O)Nc3nccs3)c3ccccc3n2)c1`, the AC50 is 2.82 µM (active).

Consider `N#CCCn1c(=O)c(-c2ccccc2)nc2cnc(Nc3ccccc3)nc21`, for which the “activity, negative = inhibition” value was 16.4%.

`Cc1nc2ccccc2c(=O)n1NC(=O)c1ccccc1Cl`: the AC50 was 7.94 µM (active).

Regarding `CCNc1ncc2nc(-c3ccc(OC)cc3)c(=O)n(Cc3cccc(OC)c3)c2n1`, the “activity, negative = inhibition” value was -9.5%.

In the case of `Cc1ccccc1-c1cncnc1NCc1ccccc1`, the activity, negative = inhibition is -7.47% [at 2.29 µM].

Take `COc1cc(/C=C\C(=O)N2CCC=CC2=O)cc(OC)c1OC`: the AC50 entry was “inactive”.

For `CCCCOc1ccc(CNn2c(C)nc3ccccc3c2=O)cc1`, the AC50 is 4.47 µM (active).

Regarding `O=[N+]([O-])c1cccc2c[nH]nc12`, the “activity, negative = inhibition” value is 7.17%.

In the case of `CC(=O)NCCNc1ncnc2ccc(-c3ccoc3)cc12`, the activity, negative = inhibition was 6.33% [at 2.29 µM].

For the compound `CC(C)=NNc1ncnc2nc[nH]c12`, the activity, negative = inhibition is -11.9% [at 11.4 µM].

On to `CCCCCCCCCCCCCCCCCCc1ccc(C(=O)/C=C\C(=O)O)cc1`, for which the “activity, negative = inhibition” value was -7.99%.

On to `Cc1ccc(-c2nnc(-c3ccc(NC(=O)c4cccs4)cc3)o2)cc1`, for which the AC50 was 5.01 µM (active).

`O=C(CC1(O)CCCCC1)OC1CCCC1`: the activity, negative = inhibition was -26.4% [at 11.4 µM].

Turning to `COCC(=O)N(C)c1nnc(-c2ccc([N+](=O)[O-])cc2)s1`, the “activity, negative = inhibition” value is -27.4%.

As for `c1nc(NC2CC2)c2cc(-c3ccoc3)ccc2n1`, the activity, negative = inhibition is -5.58% [at 2.29 µM].

In the case of `O=C1/C(=C\c2ccc(Br)o2)SC(=Nc2ccccc2)N1c1ccccc1`, the AC50 was 0.398 µM (active).

As for `COC(=O)[C@@]1(Cc2ccc(OC)cc2)[C@H]2c3cc(C(=O)N4CCCC4)n(CCc4c[nH]c5cc(F)ccc45)c3C[C@H]2CN1C(=O)c1ccccc1`, the AC50 is 3.16 µM (active).

With `CCOC(=O)C1CCCN(S(=O)(=O)c2ccccc2)C1` (centres undefined), the “activity, negative = inhibition” value was 29.1%.

With `Cc1ccc(S(=O)(=O)N[C@H]2COC(=O)CC=C[C@@H](C)[C@H]3C=C[C@H](O)[C@@H](COC(=O)CC=C[C@H]2C)O3)cc1`, the activity, negative = inhibition is -13.5% [at 11.4 µM] and 14.3% [at 11.4 µM].

Consider `CCC(=O)Nc1ccc(/C(C)=N\NS(=O)(=O)c2ccc(C)cc2)cc1`, for which the AC50 was 2.24 µM (active).

On to `CCOC(=O)N1CCN(C(=O)c2ccc(Cl)c(S(=O)(=O)N3CCOCC3)c2)CC1`, for which the “activity, negative = inhibition” value is -23.4%.

Consider `NC1=N[C@H](c2ccc(Cl)cc2)N(c2ccc(S(=O)(=O)Nc3ncccn3)cc2)C(N)=N1`, for which the activity, negative = inhibition is 14.6% [at 11.4 µM].

Consider `C#CCCCO/N=C1/C[C@@H](O)[C@@H](O)[C@@H]2[C@@H]3C(=O)N(C4CCCCC4)C(=O)[C@H]3CC[C@H]12`, for which the activity, negative = inhibition was 6.11% [at 11.4 µM].

Turning to `COCc1cc(=O)[nH]c2cc(NC(=O)C(F)(F)F)c(C)cc12`, the “activity, negative = inhibition” value was 10.5%.

Consider `COCCn1c(=O)c(-c2cccs2)nc2cnc(N3CCNCC3)nc21`, for which the AC50 is 2 µM (active).

With `C/C(CCN1CCc2nc(-c3ccccc3)c(-c3ccccc3)cc2C1)=N\O[C@@H](C)CN1CCCc2nc(C)c(C)cc21`, the activity, negative = inhibition was -19.9% [at 11.4 µM].

Turning to `COc1cc(C(=O)Nc2cc(C(F)(F)F)ccc2Cl)cc(OC)c1OC`, the AC50 is 8.91 µM (active).

Turning to `Cc1cnc(CNc2cc(-c3ccccc3C)ncn2)cn1`, the activity, negative = inhibition was -11.2% [at 2.29 µM].

As for `CO[C@H]1COC(=O)C/C=C\[C@H](C)[C@@H](NS(=O)(=O)c2ccc(C)cc2)COC(=O)C/C=C\[C@@H]1C`, the activity, negative = inhibition is -17.2% [at 11.4 µM] and -4.44% [at 11.4 µM].

As for `Nc1nc(-c2cccs2)cs1`, the “activity, negative = inhibition” value is -11.3%.

As for `O=C(COc1ccc(Cl)cc1)N1CCN(Cc2ccc3c(c2)OCO3)CC1`, the activity, negative = inhibition is -34.1% [at 25.6 µM].

For the compound `Cc1ccc(NC(=S)NC(=O)c2c(-c3ccccc3Cl)noc2C)cc1`, the AC50 is 1.41 µM (active).

As for `COc1ccc([N+](=O)[O-])cc1NC(=S)NC(NC(=O)Cc1ccc(OC)c(OC)c1)C(Cl)(Cl)Cl` (centres undefined), the AC50 was 1.26 µM (active).

In the case of `O=c1cnc2cnc(N3CCNCC3)nc2n1Cc1cccs1`, the “activity, negative = inhibition” value is 13.9%.

As to `Cc1ccc(/C=C2\SC(=S)N(CCCC(=O)Nc3ccccn3)C2=O)cc1`, the AC50 was 5.01 µM (active).

As to `C[C@@H](C(=O)Nc1ccc2ccccc2c1)[C@H]1C[C@]1(C)[C@H](NC(=O)c1cnccn1)c1ccccc1`, the concentration at half-maximal activity (AC50) was 5.01 µM (active).

For `Cc1ccc(S(=O)(=O)NC(=O)OC23COCN2COC3)cc1`, the activity, negative = inhibition is -0.0498% [at 11.4 µM].

For `CC(C)=CCC/C(C)=C/CO/N=C1/[C@H]2O[C@@H]2[C@@H](O)[C@H]2[C@H]1CCn1c(=O)n(Cc3cc4c(cc3Cl)OCO4)c(=O)n12`, the activity, negative = inhibition is -2.9% [at 11.4 µM].

Regarding `CCn1cc(C(=O)O)c(=O)c2cnc(N3CCNCC3)nc21`, the “activity, negative = inhibition” value was 12.3% [at 25.6 µM].

As for `CC(C)(CNC(=O)c1ccc([N+](=O)[O-])c(Cl)c1)CNC(=O)c1ccc([N+](=O)[O-])c(Cl)c1`, the AC50 was 0.891 µM (active).

As to `CCOC(=O)CSC1=C(C#N)C(c2sccc2C)CC(=O)N1` (centres undefined), the AC50 is 12.6 µM (active).

Take `N=C(N)SCc1nc(-c2ccc(Cl)cc2)no1`: the AC50 is 3.98 µM (active).

Turning to `Cc1noc(C)c1-c1ccc2ncnc(NC3CCNCC3)c2c1`, the “activity, negative = inhibition” value is 14.5% [at 2.29 µM].

On to `N#CCCn1c(=O)c(CCc2ccccc2)nc2cnc(OCc3ccccc3)nc21`, for which the AC50 is 15.8 µM (active).

In the case of `C=CCN(CC=C)CC(O)Cn1c2ccccc2c2ccccc21` (centres undefined), the AC50 was 14.1 µM (active).

For the compound `Cc1ccc(CS(=O)(=O)CCC(=O)NCCCN2CCCC2=O)cc1`, the “activity, negative = inhibition” value is -8.86%.

As for `COc1cc(N=c2ssnc2Cl)cc(OC)c1OC`, the AC50 is 6.31 µM (active).

With `Cc1ccc(C(=O)C2CCNCC2)cc1`, the AC50 result was “inactive”.

In the case of `N#CCCn1c(=O)c(-c2cccc(C#N)c2)nc2cnc(N3CCOCC3)nc21`, the “activity, negative = inhibition” value was 13%.

As to `COc1cccc(-c2nccc(NCc3cnc(C)cn3)n2)c1`, the activity, negative = inhibition is -10.6% [at 2.29 µM].

Take `CN(C)CCn1c(=O)n(Cc2ccco2)c(=O)c2c3c(sc21)CCCCC3`: the AC50 was 14.1 µM (active).

As for `CCS(=O)(=O)N1CCC(C(=O)NCc2ccc(F)cc2Cl)CC1`, the “activity, negative = inhibition” value was 21.2%.

Regarding `Cc1ccc(CSc2nc3c(c(SCC(=O)O)n2)CCCC3)cc1`, the AC50 was 5.62 µM (active).

With `Cc1ccccc1-c1nc(N2CCN(C)CC2)c2ccccc2n1`, the “activity, negative = inhibition” value was 5.44% [at 2.29 µM].

`O=C(Nc1cccc(F)c1)N1CCCC2(CCN(C(=O)c3cnccn3)CC2)C1`: the “activity, negative = inhibition” value was -11.9%.

As for `FC(F)(F)c1ccccc1-c1ccc2ncnc(N3CCOCC3)c2c1`, the activity, negative = inhibition is -28.6% [at 2.29 µM].

For `Cc1nnc(-c2cccc(Br)c2)c2cn(-c3ccccc3Cl)nc12`, the AC50 was 2.82 µM (active).

Regarding `O=C(O)CSc1ccn(Cc2ccccc2)c1`, the activity, negative = inhibition was -1.85% [at 11.4 µM].

For `CCOC(=O)c1cnc(SCCc2ccccc2)nc1N`, the AC50 was 11.2 µM (active).

In the case of `CCOC(=O)c1ccc(NC(=O)C2(c3ccc(OC)cc3)CCOCC2)cc1`, the AC50 is 5.62 µM (active).
